BCR signal inh: qHTS Assay to Find Inhibitors of Chronic Active B-Cell Receptor Signaling | AID 493014, 2011 | ABC-DLBCL IkBa-CBG/CBR reporter, luminescence ratio, 4 h | 0.05% of 340,000 active | Potency, µM (highest dose often 46.1 µM), hits mostly inhibitors; active = well fitted inhibition curve with a large enough effect in the signal ratio, with a control signal flat, not every such curve was filed as active; inconclusive = small, poorly fitted or top-dose-only effect, or effect the other way, or a change in a side signal; the % refers to the signal ratio
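TMD8 human ABC-DLBCL cells with doxycycline-inducible IκBα–green luciferase fusion and unfused red luciferase, in 0.5% FBS medium; compounds up to 46 uM, 4 h at 37C. Green/red luminescence ratio, filter-overlap corrected, fitted to concentration-response curves.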
TCR activator: Activators of T cell receptors: qHTS campaign; 330,000 tested, under 10 active; Potency, µM (doses to about 9.22 µM), usual class: activators; primary human leukocytes, anti-CD3, IL-2 HTRF, 48 h
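Using a-CD3 beads without co-stimulation, primary human leukocytes were exposed to compounds for 48 hr. An HTRF IL-2 kit measured the cytokine, with europium-to-d2 energy transfer producing emission at 665nm upon 320nm excitation.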
uPA generation: qHTS for Inhibitors of Cell Surface uPA Generation; cell surface uPA generation assay, qHTS; Potency, µM (series often up to 38.3 µM), most hits filed as inhibitors; 0.31% of 330,000 active; active = well fitted inhibition curve with a large enough effect; inconclusive = small, poorly fitted or top-dose-only effect; inactive = no such curve, though single readings can be large or run the other way; tested in mouse RAW 264.7 cells; also: nearly all actives have a fitted effect of over 55% in size
Vif-A3F inh: qHTS for Inhibitors of Vif-A3F Interactions: qHTS. AID 602313, 2012. HeLa A3F-eYFP + Vif (tagged APOBEC3F with the HIV-1 protein that degrades it), YFP fluorescence increase. 0.2% of 390,000 active. Potency, µM (highest dose often 46.1 µM); also: nearly all actives have a fitted effect of over 65% in size
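HeLa cells stably expressing A3F-eYFP plus Vif, plated and incubated overnight at 37 deg C, then exposed to compounds overnight at 37 deg C. Blocked degradation read as raised yellow fluorescence (Ex 488/Em 500-530).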
Vif-APOBEC3G blk: qHTS for Inhibitors of Vif-A3G Interactions: qHTS | DNA dC->dU-editing enzyme APOBEC-3G (Homo sapiens), Q9HC16 | 0.076% of 410,000 active | Potency, µM (titrated, usually from 46.1 µM), usual class: inhibitors | AID 602310, 2012 | HeLa A3G-eYFP + Vif (tagged APOBEC3G with the HIV-1 protein that degrades it), YFP fluorescence, overnight; also: nearly all actives have a fitted effect of over 60% in size
Target sequence (Q9HC16 whole entry, looked up): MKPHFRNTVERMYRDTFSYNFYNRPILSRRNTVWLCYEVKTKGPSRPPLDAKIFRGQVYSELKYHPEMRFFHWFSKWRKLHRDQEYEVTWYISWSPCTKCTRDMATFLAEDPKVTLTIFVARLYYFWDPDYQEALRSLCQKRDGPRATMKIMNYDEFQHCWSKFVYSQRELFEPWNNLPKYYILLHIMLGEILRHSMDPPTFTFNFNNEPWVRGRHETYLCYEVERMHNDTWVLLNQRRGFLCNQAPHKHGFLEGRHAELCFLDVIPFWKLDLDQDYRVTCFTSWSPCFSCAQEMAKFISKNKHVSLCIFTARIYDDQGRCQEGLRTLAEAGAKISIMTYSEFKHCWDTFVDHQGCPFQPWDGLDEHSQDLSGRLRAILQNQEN
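HeLa cells stably expressing Vif and C-terminally eYFP-tagged A3G, seeded overnight at 37 deg C, then exposed to compound by pintool overnight at 37 deg C. Rise in yellow fluorescence (Ex 488/Em 500-530, Acumen) marks blocked Vif-driven A3G degradation.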
MBNL1 CUG block: qHTS Assay for Inhibitors of MBNL1-poly(CUG) RNA binding; Muscleblind-like protein 1 (Homo sapiens), Q9NR56; TR-FRET MBNL1-His/biotin-(CUG)12 binding, 665/545 ratio; Potency, µM (highest dose often 57.5 µM), most hits filed as inhibitors; 0.036% of 280,000 active; AID 2675, 2010; active = well fitted inhibition curve with a large enough effect in the signal ratio, with a control signal flat, not every such curve was filed as active; inconclusive = small, poorly fitted or top-dose-only effect, or effect the other way, or a change in a side signal; inactive = no such curve, though single readings can be large or run the other way; the % refers to the signal ratio
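Compounds (final 92 nM to 58 uM) are added to His-tagged MBNL1 and biotin-(CUG)12, then terbium anti-His antibody and streptavidin-XL665 (5 nM final). After 60 min at room temperature, the 665/545 nm ratio is read.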
Of the large screens only hits and unclear results are named; the others gave an inactive call. Sampled rows, rich in hits. Any-hit rate of the full collection: about 0.54%. Unless noted, calls follow the shape of the dose curve; as a rule, active = well fitted curve in the direction sought with a large enough effect; inconclusive = small, poorly fitted or top-dose-only effect, or another doubt; inactive = no such curve, though single readings can be large; an effect the other way counts as inactive or inconclusive.

CC(C)N1CCc2c(sc(NC(=O)c3ccc(S(=O)(=O)N4CCc5ccccc54)cc3)c2C(N)=O)C1	BCR signal inh inconclusive, uPA generation inconclusive, Vif-A3F inh 6.3µM, Vif-APOBEC3G blk 20µM
CC(C)(C)OC(=O)N1CCN(/[N+]([O-])=N/Oc2ccc([N+](=O)[O-])cc2[N+](=O)[O-])CC1	none (no result: BCR signal inh, TCR activator, uPA generation, Vif-A3F inh, MBNL1 CUG block)
Cc1cnc2c(C)ccc(C)c2c1/C=C/c1ccc(N(C)C)cc1	none (no result: BCR signal inh, TCR activator, uPA generation, Vif-A3F inh, MBNL1 CUG block)
COC(=O)c1ccc(OC(=O)c2ccc(OCc3c(C)noc3C)c(OC)c2)cc1	none (no result: TCR activator, uPA generation, Vif-A3F inh, Vif-APOBEC3G blk)
CCN1CCc2c(sc(NC(=O)c3ccc(S(=O)(=O)N(CCOC)CCOC)cc3)c2C(N)=O)C1	none (no result: TCR activator, uPA generation, MBNL1 CUG block)
Cc1cc(=O)[nH]c(N/N=C/c2cc(C)n(CC(F)(F)F)c2C)n1	BCR signal inh inconclusive, uPA generation 0.25µM
CN(C)CCCN1C(=O)c2cccc3c(Br)ccc(c23)C1=O	BCR signal inh inconclusive, uPA generation 7.9µM, MBNL1 CUG block inconclusive
O=C(O)CN1C(=O)c2cccc3c(Br)ccc1c23	none
C=CCn1c(SCC(=O)NCc2ccco2)nnc1-c1cccc(N(C)C)c1	none (no result: BCR signal inh, TCR activator, uPA generation, Vif-A3F inh, MBNL1 CUG block)
Cc1nc([N+](=O)[O-])cn1CC(O)c1ccc2c(c1)OCO2 (stereo not given)	none (no result: BCR signal inh, TCR activator, uPA generation, Vif-A3F inh, MBNL1 CUG block)
COc1ccccc1N1CCN(C(=O)c2ccc3c(Cl)c4c(nc3c2)CCCC4)CC1	BCR signal inh inconclusive, uPA generation 4.5µM
CC(=O)N/C(=C/c1ccccc1)c1sc2ccccc2[n+]1CCCCI	none (no result: BCR signal inh, TCR activator, uPA generation, Vif-A3F inh, MBNL1 CUG block)
CCOC(=O)c1ccc(NC(=S)Nc2cccc(C)n2)cc1	BCR signal inh inconclusive, Vif-A3F inh 11µM (no result: MBNL1 CUG block)
COc1ccc(C(=O)Nc2sc3c(c2C#N)CCN(C(C)=O)C3)cc1	BCR signal inh inconclusive, Vif-APOBEC3G blk 10µM
COc1ccc2[nH]c(C)c(C(=O)CNc3nccs3)c2c1	none (no result: BCR signal inh, TCR activator, uPA generation, Vif-A3F inh, MBNL1 CUG block)
COc1cc(NC(=O)N2CCNC2=O)cc(C(=O)Nc2cccc(C(F)(F)F)c2)c1	BCR signal inh 18µM, uPA generation inconclusive, Vif-APOBEC3G blk inconclusive
O=C(O)c1ccc(N/N=C/c2cc3cc4c(cc3nc2Cl)OCCO4)cc1	BCR signal inh inconclusive, uPA generation 0.89µM, Vif-A3F inh inconclusive, Vif-APOBEC3G blk inconclusive, MBNL1 CUG block inconclusive
COc1cc(C(=O)NCC(c2ccccc2)N(C)C)ccc1OCc1c(C)noc1C (stereo not given)	uPA generation 7.9µM, Vif-APOBEC3G blk inconclusive (no result: MBNL1 CUG block)
CCOC(=O)N1CCN(/[N+]([O-])=N/OCOC)CC1	none (no result: BCR signal inh, TCR activator, uPA generation, Vif-A3F inh, MBNL1 CUG block)
COc1cc(C(=O)OCC#N)ccc1OCc1c(C)noc1C	BCR signal inh inconclusive, uPA generation 11µM, Vif-APOBEC3G blk inconclusive (no result: MBNL1 CUG block)
CC(C)N1CCc2c(sc(NC(=O)c3ccc(S(=O)(=O)N4CCOCC4)cc3)c2C#N)C1	Vif-A3F inh 13µM
CC(C)N1CCc2c(sc(NC(=O)c3cc(-c4cccs4)nc4ccccc34)c2C(N)=O)C1	BCR signal inh inconclusive, uPA generation inconclusive, Vif-A3F inh inconclusive, Vif-APOBEC3G blk 7.1µM, MBNL1 CUG block inconclusive
CCN1CCc2c(sc(NC(=O)c3ccc(S(=O)(=O)N(C)c4ccccc4)cc3)c2C(=O)NC)C1	Vif-A3F inh 11µM, Vif-APOBEC3G blk inconclusive
Cc1cc(N=Cc2c(O)n(-c3ccc4c(c3)OCO4)c(=O)c3ccccc23)ccn1	Vif-A3F inh 25µM, Vif-APOBEC3G blk inconclusive, MBNL1 CUG block inconclusive
O=Cc1cc2cc3c(cc2nc1Cl)OCCO3	MBNL1 CUG block inconclusive
COC(=O)C1=C(C)NC(C)=C(C(=O)OC)C1c1ccc(N(C)C)cc1	BCR signal inh 21µM (no result: uPA generation)
Cc1cc(=O)[nH]c(N/N=C/c2ccccc2C(F)(F)F)n1	none
CC(C)N1CCc2c(sc(NC(=O)c3nc4ccccc4s3)c2C(N)=O)C1	BCR signal inh inconclusive, Vif-A3F inh inconclusive, MBNL1 CUG block inconclusive (no result: uPA generation)
